# Screens from PubChem.
# A selection: hits, their analogues and other compounds. The true share with any hit is near 19%.
# DT40 TDP1 no CPT – qHTS for Inhibitors of human tyrosyl-DNA phosphodiesterase 1 (TDP1): qHTS in cells in absence of CPT. Potency, µM (top dose mostly 46.2 µM), inactives show at the highest dose activity change, negative = growth inhibition, actives largely listed as inhibitors. 15% of 420,000 active. DT40 Tdp1-/- hTDP1 cells, no CPT, ATP luminescence, 48 h; also: potency is read from the fitted curve at half-maximal effect; nearly all actives have a fitted effect of over 55% in size
#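 Camptothecin absent (DMSO only). Human TDP1-complemented DT40 knockout cells, 400 cells/well, 37 °C for minimum 48 hr; ATP measured via CellTiter-Glo, 30 min dark incubation, luminescence.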
# IL1B secr inh – inhibitors of inflammasome signaling (IL-1 beta secretion) | THP-1 LPS/ATP IL-1B secretion, AlphaLISA, 16 h; hits give low values | activity change, % at 57.5 µM | 4.7% of 360,000 active | AID 743279; in the data active = activity change below about -50%; inconclusive = mostly about -30% to -49%
#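 THP-1 cells pretreated 1 hr with compounds (up to 57.5 uM final), then stimulated with LPS (250 ng/mL final) plus ATP (1.25 mM final); secreted IL-1B measured by AlphaLISA after 16 hr, decreased signal indicating inhibition.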
# HT1080NT lethal – kills 2HG-producing HT-1080-NT fibrosarcoma cells | HT-1080-NT fibrosarcoma viability, CellTiter-Glo ATP luminescence, 48 h | Potency, µM (titrated, usually from 46.1 µM), for inactives: at the top dose activity, negative = less viability, actives largely listed as cytotoxic | 1.6% of 360,000 active;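 also: NT is the 2HG producing partner of a matched IDH1 knockdown line; potency is read from the fitted curve at half-maximal effect; 0% = DMSO-treated cells and -100% = media-only wells without cells; nearly all actives have a fitted effect of over 55% in size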
#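 Fibrosarcoma NT cells, 750 per well in 5% FBS RPMI, were exposed to compound for 48 hours. Viability: CellTiter-Glo luminescence.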
# TDP1 cell CPT – DT40-hTDP1 cell growth loss with CPT; chicken DT40 Tdp1-/-;hTDP1 cells + 20 nM CPT, ATP luminescence, 48 h; Potency, µM (doses to about 46.2 µM), inactives show at the highest dose activity change, negative = growth inhibition, usual class: inhibitors; 12% of 420,000 active; AID 686979; also: potency is read from the fitted curve at half-maximal effect; nearly all actives have a fitted effect of over 55% in size
#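 Chicken DT40 Tdp1-/- cells complemented with human TDP1, 400 cells/well, exposed to compounds plus 20 nM camptothecin for at least 48 h at 37 C; viability read as ATP content by CellTiter-Glo luminescence.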
# HT1080 IDH1KD tx – toxicity to HT-1080 IDH1 knockdown cells (counter line) | Potency, µM (series often up to 46.1 µM), for inactives: at the highest dose activity, negative = toxicity, hits mostly cytotoxic | HT-1080 IDH1 knockdown viability, ATP luminescence, 48 h | 2% of 360,000 active;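 also: potency is read from the fitted curve at half-maximal effect; 0% = DMSO wells and -100% = cell-free medium wells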
#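 HT-1080-IDH1KD cells (IDH1 knocked down), 750/well in RPMI with 5% FBS, treated with compound 48 h at 37 degrees C. Viability by CellTiter-Glo luminescence, normalised to DMSO and no-cell wells; concentration-response curves classed.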
# Numbers without * were called inactive; i = inactive; u = inconclusive; x = no result shown; ! = a repeat was not active; [ ] = another dose, or the depositor's remark. Unless noted, calls follow the shape of the dose curve; as a rule, active = well fitted curve in the direction sought with a large enough effect; inconclusive = small, poorly fitted or top-dose-only effect, or another doubt; inactive = no such curve, though single readings can be large; an effect the other way counts as inactive or inconclusive. Unless noted, % is scaled to controls: 0 for no effect and ±100 for the full control effect.
SMILES,DT40 TDP1 no CPT,IL1B secr inh,HT1080NT lethal,TDP1 cell CPT,HT1080 IDH1KD tx
CC(C)COc1ccc(C(=O)Nc2ccc([N+](=O)[O-])cc2)cc1,-22%,0,14%,-23%,-1%
O=C1CCCC2=C1C(c1ccco1)Nc1ccc(C(=O)c3ccccc3)cc1N2 (stereo unspecified),12µM*,0,u,15µM*,u
COc1ccccc1Nc1ncnc2c1c(C)c(C)n2CCCN(C)C,u,u,3%,18µM*,6%
O=C(COC(=O)/C=C/c1ccccc1Cl)NC1CCCCCC1,-1%,0,12%,3%,0%
COC(=O)c1ccc(Nc2nc(N3CCOCC3)nc(N3CCOCC3)n2)cc1,-24%,x,-2%,u,0%
NCCCCc1ccc2ccc3cccc4ccc1c2c34,u,-28,u,16µM*,-21%
COc1ccc(C(=O)OCC(=O)N2CCN(S(=O)(=O)c3ccc(C)cc3)CC2)cc1[N+](=O)[O-],u,0,8%[9.24 µM],-8%,2%
C=CCc1cccc(/C=N/NC(=O)CCC(=O)Nc2ccc(F)cc2)c1O,8.2µM*,124,u,9.2µM*,23µM*
COc1ccc(/C=C/C(=O)Nc2ccc(-c3nnc4n3CCCCC4)cc2)c(OC)c1,2.3µM*,-53*,-14%,9.2µM*,-24%
Cn1c(=O)c2c(nc(N/N=C/c3ccncc3)n2Cc2ccccc2)n(C)c1=O,u,76,-9%,u,-11%
CC(=O)Nc1ccc(OCC(=O)N2CCC(Cc3ccccc3)CC2)cc1,-30%,-53*,1%,4%,-1%
C#CCOCCOCCOCCNc1nc(N2CCOCC2)nc(N2CCN(C(=O)Cn3cc(CCCCN)nn3)CC2)n1,0%,16,18%,5%,16%
Cc1cccc(Nc2nc(N3CCOCC3)nc(N3CCOCC3)n2)c1,u,-76*,-8%,9.2µM*,-21%
O=c1ccn([C@@H]2O[C@H](CNCC3=Cc4cc(O)ccc4OC3)[C@@H](O)[C@H]2O)c(=O)[nH]1,-2%,-6,5%,-14%,2%
Cc1ccc(S(=O)(=O)N2CCN(S(=O)(=O)c3ccccc3Br)C2=O)cc1,u,-16,1%,u,-1%
COc1ccc2c(c1)c1c(c(=O)n(-c3ccccc3)c(=O)n1CC(=O)NCc1ccc(C)cc1)n2C,-30%,x,x,-23%,x
CC1=C(CC(=O)NCC(=O)NCC(=O)O)c2cc(F)ccc2/C1=C/c1ccc(S(C)=O)cc1 (stereo unspecified),6%,11,20%,3%,2%
O=C(NC1CCN(Cc2ccc(Cl)cc2)CC1)c1cn(-c2ccccc2)nc1-c1cccnc1,u,u,2%[9.24 µM],16µM*,-15%
COC(=O)c1ccc2c(=O)n(CC3CCCO3)c(SCC(=O)Nc3ccc(OC)cc3OC)nc2c1 (stereo unspecified),-24%,32,-1%,3%,9%
COc1ccc(CCNC(=O)c2ccc3c(c2)N(Cc2ccc(F)cc2)CCS3)c(OC)c1,13µM*,-55*,-24%,15µM*,-12%
CC1(C)OC(=O)C2=C(C[C@@H](C3CCCCC3)O[C@H]2c2ccccc2)O1,16µM*,42,u,u,u
Cc1oc(-c2ccc(Cl)cc2)nc1CN1CCC(C(=O)NCc2cccnc2)CC1,u,-58*,-17%,-3%,-18%
CN(C)c1ccc(NC(=O)Nc2nc(C(N)C3CCCCC3)cs2)cc1 (stereo unspecified),21µM*,-60*,u,18µM*,u
Cc1ccc(NC(=O)N2CCCN(Cc3ccc(F)cc3)C2)cc1C,u,-19,15µM*,u,16µM*
O=S1(=O)CCOCCCN1Cc1ccccc1Br,-28%,-3,9%,29µM*!,-1%
SMILES,DT40 TDP1 no CPT,IL1B secr inh,HT1080NT lethal,TDP1 cell CPT,HT1080 IDH1KD tx
COc1ccc(C(=O)N2CCCc3ccccc32)cc1,-28%,6,3%,-24%,-8%
C#CC(=O)CCC1CCCN1C(=O)OC(C)(C)C (stereo unspecified),u,-20,16%,15µM*,7%
CSc1ccc(CCNC(=O)Cn2nc(C)n3c(cc4sccc43)c2=O)cc1,-7%,x,x,-5%,x
COc1ccc(NC(=O)CCn2nc(-c3ccc(Cl)cc3)c3ccccc3c2=O)cc1,-8%,x,x,-13%,x
Cc1cccc(NC(=O)CSc2ncnc3sc(C)c(C)c23)n1,18µM*,-3,-8%,16µM*,-13%
CCOc1ccc(CC(=O)Nc2nnc3n2CCS3)cc1,-25%,x,x,-2%,x
CCN(CC)CCN(Cc1cc2cccc(C)c2[nH]c1=O)C(=S)Nc1ccccc1,u,-80*,-11%,u,-20%
COCC(=O)Nc1ccc(S(=O)(=O)NCC2CCCO2)cc1 (stereo unspecified),-3%,22,0%,6%,4%
Cc1ccccc1S(=O)(=O)NNC(=O)C(=O)NNc1ccccn1,23µM*,27,-22%,u,u
CN(C)CCN(C(=O)c1ccc2ccccc2c1)c1nc2c(F)cccc2s1,5%,-21,0%,-26%,6%
Cc1cc(C)n(-c2cccc(CN(C)Cc3nc(-c4cnccn4)no3)c2)n1,1%,29,2%,-3%,0%
O=C(NCCOc1ccc(F)cc1)C1CCC(=O)N(CCc2ccccn2)C1 (stereo unspecified),-3%,19,-1%,-5%,-2%
CN(CCC1CCCCO1)C(=O)CCc1nnc(C2CCCCC2)o1 (stereo unspecified),-19%,3,15%,-1%,-1%
C=C(C)CN1CCN(c2ccc(N3C(=O)CCCC3=O)cc2[N+](=O)[O-])CC1,-13%,-18,2%,-7%,9%
Cc1nc(Nc2ccc(S(=O)(=O)N3CCCCC3C)cc2)c2nnn(Cc3ccccc3)c2n1 (stereo unspecified),23µM*,-8,-1%,u,21%
COc1cccc(N2CCN(C(=O)CCCn3c(=O)[nH]c4ccc(Br)cc4c3=O)CC2)c1,6.5µM*,x,x,21µM*,x
COc1cc(-c2nnc3n(CCc4ccccc4)c(=O)c4ccccc4n23)cc(OC)c1OC,16µM*,15,8%,u,6%
CCCCN=c1scc(-c2ccc3c(c2)NC(=O)CO3)n1N=C1CCCC1,23µM*,u,u,13µM*,u
COc1ccc(OC)c(NC(=O)c2cc(C3CC3)nc3c2c(C)nn3-c2ccc(C)cc2)c1,u,x,x,26µM*,x
COc1ccc(C2=Nn3c(nnc3-c3ccncc3)SC2)cc1,u,12,-1%,u,-24%
COc1ccc(-c2cn3nc(SCC(=O)Nc4cc(C)cc(C)c4)ccc3n2)cc1,21µM*,x,x,u,x
COc1ccc(C)cc1NC(=O)CN1C(=O)COc2ccc(S(=O)(=O)N3CCCCCC3)cc21,u,-54*,-12%,u,-7%
NC(=O)c1cccc(Nc2nc(C(N)C3CCCCC3)cs2)n1 (stereo unspecified),u,-3,u,u,-27%
